Assay results: PubChem BioAssay AID624297 (National Center for Advancing Translational Sciences (NCATS), 2012)
The campaign covered roughly 340,000 compounds. About 6,200 (1.8%) were called active. Inconclusive results (about 10%) are left out. Calls follow the shape of the dose curve; as a rule, active = well fitted activation curve with a large enough effect; inconclusive = small, poorly fitted or top-dose-only effect; inactive = no such curve, though single readings can be large or run the other way. What follows is part of a selection rich in actives, with near analogues and random picks from the rest. Where a call stands in place of a potency, no number is given.
Potency is read from the fitted curve at half-maximal effect.

Assay: A quantitative high throughput screen for small molecules that induce DNA re-replication in SW480 colon adenocarcinoma cells. Also: nearly all actives have a fitted effect of over 55% in size.
Conditions: Hoechst DNA content imaging, 48 h; series mostly up to 46.1 µM
Procedure, shortened: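 Image-based read-out: total Hoechst fluorescence of nuclei (405 nm excitation, 500-530 nm emission), with hits raising the fraction of high-intensity nuclei. SW480 colon cells incubated 48 hr with compounds at 37 C.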
With `CSCCC(NC(=O)COc1ccccc1)C(=O)N1CCN(c2cccc(C(F)(F)F)c2)CC1` (stereo unspecified) the Potency was “inactive”.
With `O=S(=O)(NCc1ccc(Cl)cc1Cl)c1cccs1` the Potency was “inactive”.
For `CC[C@]1(C(=O)OC)[C@H]2C(=O)N(Cc3ccccc3)C(=O)[C@H]2[C@H]2CN=C(SCc3ccc(C#N)cc3)N21`, the re-replication activation was -4.58% [at 9.22 µM] (inactive).
In the case of `N#Cc1c(C(F)(F)F)cc(-c2cccs2)nc1N1CCCCC1`, the Potency is reported as “inactive”.
For `CCc1ccc2c(c1)C1(NN=C(c3ccccc3)S1)C(=O)N2` (stereo unspecified), the Potency was 10.3 µM (active).
With `COC1=CC(=O)OC(C)(c2ccccc2)C1` (stereo unspecified) the Potency was “inactive”.
For `Oc1ccccc1C=NC1CCCCC1N=Cc1ccccc1O` (stereo unspecified), the Potency was “inactive”.
In the case of `Oc1ccc(-c2nc3ccccc3nc2-c2ccc(O)cc2O)c(O)c1`, the Potency is reported as “inactive”.
For `CC12CCCCC1=CC(=O)CC2` (stereo unspecified), the Potency was “inactive”.
In the case of `COc1ccccc1N(CC(=O)N/N=C(\C)c1ccccc1O)S(=O)(=O)c1ccc(C)cc1`, the Potency is reported as 4.11 µM (active).
In the case of `CCOC(=O)CCC(NC(=O)c1ccc(CNc2nc3cc(C(F)(F)F)ccc3nc2C(=O)OCC)cc1)C(=O)OCC` (stereo unspecified), the Potency is reported as “inactive”.
With `Oc1[nH]c2ccccc2c1N=Nc1c(F)c(F)c(F)c(F)c1F` the Potency was “inactive”.
For `Clc1ccc(CN2CCN(/N=C/c3cccnc3)CC2)cc1`, the Potency was “inactive”.
In the case of `O=C(c1ccccc1)N1N=C(c2ccccc2O)CC1c1ccc(Br)cc1` (stereo unspecified), the Potency is reported as “inactive”.
For `C[C@]12c3[nH]c4ccc(Cl)cc4c3CCN1C(=O)[C@@H](CC(=O)NCCCn1ccnc1)C[C@@H]2C(=O)N1CCOCC1`, the Potency was “inactive”.
With `COc1cc(/C=N\NC(=O)c2nonc2N)c(OC)cc1Br` the Potency was 0.291 µM (active).
With `CN(Cc1ccccc1)C(=O)COC(=O)/C=C/c1ccc2c(c1)OCO2` the Potency was “inactive”.
With `CN(C(=O)c1ccc(NC(=O)Cc2cccc(NC(=O)C3CCN(C(=O)c4ccccc4)CC3)c2)cc1)C1CC1` the re-replication activation was -22.3% [at 9.22 µM] (inactive).
In the case of `CC[C@]12c3[nH]c4ccc(Cl)cc4c3CCN1C(=O)[C@@H](CC(=O)NCCN1CCOCC1)C[C@@H]2C(=O)N1CCN(C(=O)C2CC2)CC1`, the Potency is reported as “inactive”.
For `CCN(CC)c1ccc(C(=O)N/N=C/c2ccc(N3CCOCC3)cc2)cc1`, the Potency was 18.4 µM (active).
In the case of `CCC(=O)NC(=S)Nc1ccc(NC(=O)c2ccco2)c(Cl)c1`, the Potency is reported as “inactive”.
In the case of `Cc1ccnc(NC(=O)c2ccoc2C)c1`, the Potency is reported as “inactive”.
With `CCOc1ccccc1N1CCN(C(=O)c2ccc3[nH]c(C)c(C)c3c2)CC1` the Potency was 18.4 µM (active).
In the case of `Cc1ccc(O)c(CNc2nc3ccccc3[nH]2)c1`, the Potency is reported as “inactive”.
For `CCNc1nc(NCC)nc(N/N=C/c2ccc(O)c(OC)c2)n1`, the Potency was “inactive”.
For `O=C(c1cccnc1)N(Cc1ccccc1)C(=O)c1cccnc1`, the Potency was “inactive”.
